# Records with an inconclusive call do not appear. Entries that show only a call come without a potency. Activity calls are given as the source filed them. The call rests on the fitted dose curve.
# Columns and labels:
# [1] = Primary qHTS for Huh7 cytotoxicity: counterscreen for inhibitors of MERS-S pseudotyped particle cell entry (AID 1479147); details: cell viability read-out; series mostly up to 57.1 µM
# [2] = Primary qHTS for Vero E6 cytotoxicity: counterscreen for inhibitors of SARS-S pseudo-typed particle cell entry (AID 1479150); details: cell viability; series mostly up to 57.1 µM
Structure (SMILES),Potency [1],Potency [2]
Clc1ccc(C(Cn2ccnc2)OCc2ccsc2Cl)c(Cl)c1 (stereo unspecified),inactive,inactive
O=C(NCC1CN(c2ccc(N3CCOCC3=O)cc2)C(=O)O1)c1ccc(Cl)s1 (stereo unspecified),inactive,inactive
CCCOC(C(=O)OC1CCN(C)CC1)(c1ccccc1)c1ccccc1,inactive,inactive
N#C/C(=C1/SC[C@@H](c2ccc(Cl)cc2Cl)S1)n1ccnc1,inactive,inactive
O=C(CCCN1CC=C(n2c(=O)[nH]c3ccccc32)CC1)c1ccc(F)cc1,inactive,inactive
COC(=O)[C@H]1[C@H]2C[C@@H]3c4[nH]c5cc(OC)ccc5c4CCN3C[C@H]2C[C@@H](OC(=O)/C=C/c2ccc(O)c(OC)c2)[C@@H]1OC,inactive,inactive
COCCOC(=O)C1=C(C)NC(C)=C(C(=O)OC/C=C/c2ccccc2)C1c1cccc([N+](=O)[O-])c1 (stereo unspecified),inactive,inactive
COc1ccc2c(c1)C(=O)N(CCc1ccc(S(=O)(=O)NC(=O)NC3CCCCC3)cc1)C(=O)C2(C)C,inactive,inactive
CC1CCCCN1CCCOC(=O)c1ccc(OC2CCCCC2)cc1 (stereo unspecified),inactive,inactive
CN1[C@@H]2CC[C@H]1CC(OC(=O)c1c[nH]c3ccccc13)C2 (stereo partly specified),inactive,inactive
Clc1ccc(C(Cn2ccnc2)OCc2c(Cl)cccc2Cl)c(Cl)c1 (stereo unspecified),inactive,inactive
O[C@@H](COc1cccc2ncccc12)CN1CCN(C2c3ccccc3[C@@H]3[C@H](c4ccccc42)C3(F)F)CC1 (stereo partly specified),inactive,inactive
Clc1ccc2c(c1)CCc1cccnc1C2=C1CCNCC1,inactive,inactive
NS(=O)(=O)c1cc2c(cc1Cl)NCNS2(=O)=O,inactive,inactive
Fc1ccc(C(c2ccc(F)cc2)N2CCN(C/C=C/c3ccccc3)CC2)cc1,inactive,inactive
CCN(CC)CCOC(=O)C1(c2ccccc2)CCCC1,inactive,inactive
CC(C)(C)c1ccc(C(=O)CCCN2CCC(OC(c3ccccc3)c3ccccc3)CC2)cc1,inactive,inactive
CCN(CC)CCOCCOC(=O)C1(c2ccccc2)CCCC1,inactive,inactive

Structure (SMILES),Potency [1],Potency [2]
c1ccc(CNCCNCc2ccccc2)cc1,inactive,inactive
CN(C)CCCN1c2ccccc2Sc2ccccc21,inactive,inactive
COc1cccc(CCc2ccccc2OCC(CN(C)C)OC(=O)CCC(=O)O)c1 (stereo unspecified),inactive,inactive
C=C1C[C@H]2[C@@H]3C=C(C)C4=CC(=O)CC[C@]4(C)[C@H]3CC[C@]2(C)[C@@]1(OC(C)=O)C(C)=O,inactive,inactive
CN1CCCCC1CCN1c2ccccc2Sc2ccc(S(C)=O)cc21 (stereo unspecified),inactive,inactive
CC/C(=C(/CC)c1ccc(O)cc1)c1ccc(O)cc1,inactive,inactive
CN(C)CCCOc1nn(Cc2ccccc2)c2ccccc12,inactive,inactive
COc1ccc2c(c1)c(CC(=O)O)c(C)n2C(=O)c1ccc(Cl)cc1,inactive,inactive
CN1CC(=O)N2[C@H](c3ccc4c(c3)OCO4)c3[nH]c4ccccc4c3C[C@@H]2C1=O,inactive,inactive
Cc1ccc(Cl)c(OCC(O)CNC(C)(C)C)c1 (stereo unspecified),inactive,inactive
CCCCCC(=O)O[C@]1(C(C)=O)CC[C@H]2[C@@H]3CCC4=CC(=O)CC[C@]4(C)[C@H]3CC[C@@]21C,inactive,inactive
CC(C)C[C@@H]1[C@H](c2ccccc2)OC(=O)N1CCCN1CCCCCC1,inactive,inactive
O=c1[nH]c2ccccc2n1CCCN1CCN(C(c2ccccc2)c2ccccc2)CC1,inactive,inactive
C#C[C@]1(OC(C)=O)CC[C@H]2[C@@H]3CCC4=C[C@@H](OC(C)=O)CC[C@@H]4[C@H]3CC[C@@]21C,inactive,inactive
NC(=NCCCCCCN=C(N)/N=C(\N)Nc1ccc(Cl)cc1)/N=C(\N)Nc1ccc(Cl)cc1,inactive,inactive
COC(=O)C1=C(C)NC(C)=C(C(=O)OCCN2CCN(C(c3ccccc3)c3ccccc3)CC2)C1c1cccc([N+](=O)[O-])c1 (stereo unspecified),inactive,inactive
CN(C)CCOc1ccccc1Cc1ccccc1,inactive,inactive
CCN(CC)CCOc1ccc(/C(=C(\Cl)c2ccccc2)c2ccccc2)cc1,–,inactive

# Source: PubChem BioAssay (NCATS)
